# Measurements taken from PubChem BioAssay (Tox21).
# “And” between values parts separate entries of the source, which are not always exact repeats. Equal values may be shown once. Records with an inconclusive call do not appear. Where a call stands in place of a potency, no number is given. Some structures have more than one record in an assay (separate samples or runs), and their calls can disagree. The source made the active and inactive calls. Calls follow the shape of the dose curve; as a rule, active = well fitted inhibition curve with a large enough effect in the repeat runs; inconclusive = weak or mixed curves, or effect the other way; inactive = no such curve, though single readings can be large or run the other way.
# Molecular target: Androgen receptor (Homo sapiens) (UniProt P10275)
# Sequence (P10275 whole entry, looked up): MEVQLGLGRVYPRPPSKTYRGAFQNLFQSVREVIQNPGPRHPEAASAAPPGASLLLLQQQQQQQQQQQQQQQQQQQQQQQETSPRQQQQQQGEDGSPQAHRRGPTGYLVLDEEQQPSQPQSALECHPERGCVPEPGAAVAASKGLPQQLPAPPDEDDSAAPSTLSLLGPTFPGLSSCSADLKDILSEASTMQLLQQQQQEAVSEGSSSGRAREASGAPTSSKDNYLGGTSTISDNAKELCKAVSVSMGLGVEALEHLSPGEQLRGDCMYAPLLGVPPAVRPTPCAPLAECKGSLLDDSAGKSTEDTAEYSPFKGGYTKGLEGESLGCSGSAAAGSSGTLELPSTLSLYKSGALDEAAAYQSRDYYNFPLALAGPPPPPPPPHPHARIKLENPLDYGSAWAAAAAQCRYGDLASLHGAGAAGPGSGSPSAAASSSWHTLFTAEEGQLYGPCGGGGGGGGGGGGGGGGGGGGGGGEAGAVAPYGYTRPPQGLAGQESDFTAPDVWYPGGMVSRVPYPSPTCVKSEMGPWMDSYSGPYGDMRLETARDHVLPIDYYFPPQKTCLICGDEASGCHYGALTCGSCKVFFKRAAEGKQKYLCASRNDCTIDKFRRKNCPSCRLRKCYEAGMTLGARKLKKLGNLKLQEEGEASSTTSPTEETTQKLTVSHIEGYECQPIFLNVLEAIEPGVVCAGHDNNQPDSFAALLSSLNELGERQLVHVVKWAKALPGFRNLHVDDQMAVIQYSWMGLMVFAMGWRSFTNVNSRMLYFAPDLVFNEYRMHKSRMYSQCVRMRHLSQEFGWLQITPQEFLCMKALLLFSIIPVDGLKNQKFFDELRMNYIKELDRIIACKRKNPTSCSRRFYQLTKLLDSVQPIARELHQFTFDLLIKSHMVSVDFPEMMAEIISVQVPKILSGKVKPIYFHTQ
# Assay: qHTS assay to identify small molecule antagonists of the androgen receptor (AR) signaling pathway using the MDA cell line (AID 743042; also: nearly all actives have a fitted effect of over 55% in size)
# Settings: MDA-kb2 AR-luc, MMTV luciferase, R1881 antagonist, 16 h; series mostly up to 70.3 µM
# Outline: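 MDA-kb2 breast carcinoma cells carrying MMTV-luciferase (AR/GR responsive) were co-treated with compounds and the agonist R1881 for 16 h at 37C. Inhibition read as ONE-Glo luminescence; CellTiter-Fluor fluorescence measured in parallel for cytotoxicity.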
# Potency is read from the fitted curve at half-maximal effect.
row,SMILES,Potency
1,C=CC(=O)OCCOC(=O)C=C,inactive
2,NC(=O)c1cccc([N+](=O)[O-])c1,inactive
3,Oc1c(I)cc(Cl)c2cccnc12,inactive
4,c1ccsc1,inactive
5,COC1=C(OC)C(=O)C(CCCCCCCCCCO)=C(C)C1=O,inactive
6,CCCCC(CC)CN1CN(CC(CC)CCCC)CC(C)(N)C1 (configuration not stated),inactive
7,Cc1c2ccccc2c(C)c2c1ccc1ccccc12,inactive and 30.6 µM (active)
